MITF act – activators of MITF-driven TRPM1 promoter reporter, primary screen, cell-based, SK-MEL-5, luciferase, single point; SK-MEL-5 TRPM1-promoter luciferase, 24 h; % of positive control, neutral wells = 0; activation, % at 12.5 µM; 300,000 tested, 0.75% active;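 active means mean activation of at least 80% with every replicate also reaching 80%; inconclusive means mean reaches 80% but some replicate falls short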
Wnt bcat act – Wnt/beta-catenin pathway activators, primary screen, cell-based, plate reader, single point | Wnt/beta-catenin reporter cell assay, activator | activation, % at 9.35 µM | 300,000 tested, 1.2% active; in the data active means activation above about 30%, passing the limit was not always enough; inconclusive means no clear call, values can overlap the other calls
esBAF inh – Bmi1 luciferase reporter increase in mESCs, primary screen, esBAF inhibitor project, mouse ES cells, Bmi1 luciferase knock-in, single point | 24 h; 100% = twice the neutral-well signal | 350,000 tested, 2% active | reporter increase, % at 12.5 µM; in the data active means activation above about 40%; inconclusive means no clear call, values can overlap the other calls;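 further: a rise in the Bmi1 reporter signal indicates esBAF inhibition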
Glyco luc inh – increase of ERlucT glycosylation luciferase signal, primary screen, N-linked glycosylation inhibitor project, D54 ERlucT cells, luminescence, set 2. 360,000 tested, 0.23% active. AID 588692, 2011. reporter increase, % at 12.5 µM. D54 ERlucT glycosylation luciferase reporter, 24 h; percent of 100 nM tunicamycin response;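 active means mean luciferase reporter signal, scaled so untreated is 0 and the glycosylation-blocking control 100, at or above a set limit in every replicate; inconclusive means mean reaches the limit but not every replicate does; inactive means mean below the limit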;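 further: luciferase carries N-glycosylation sites so blocking glycosylation raises the light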
PfHsp90 set2 – growth inhibition of PfHsp90-expressing yeast, primary screen, antimalarial PfHsp90 inhibitor project, S. cerevisiae, BacTiter-Glo luminescence, single point, set 2. AID 504621, 2011. BacTiter-Glo ATP, 48 h; yeast lacking PDR1 and PDR3 efflux regulators. 310,000 tested, 0.32% active. inhibition, % at 9.4 µM;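 active means every replicate shows inhibition above about 80%, whatever the replicate mean, limit read from the data; inconclusive means mean inhibition reaches the set limit but some replicate falls short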
Vif imaging – HIV Vif self-association inhibitors, primary screen, imaging, HEK293T, single point; HEK293T cells, Vif self-association by quenched fluorescence, 24 h; inhibition, % at 7.49 µM; 340,000 tested, 0.35% active; AID 602346, 2012; in the data active means inhibition above about 50%, passing the limit was not always enough; inconclusive means no clear call, values can overlap the other calls; inactive means below about 31%
Numbers stand for hits. The list is not random: actives were taken first. Their share in the collection is about 3%.

Screening Brc1ccccc1-c1nc2c3ccccc3ncn2n1 returned MITF act inactive, Wnt bcat act 39.3, esBAF inh 49.3, Glyco luc inh inactive, PfHsp90 set2 inactive and Vif imaging inactive.
Screening Cc1onc(-c2c(Cl)cccc2Cl)c1NC(=O)NC1CCSC1 (stereo not drawn) returned Wnt bcat act 34.1, Glyco luc inh inactive and Vif imaging inactive.
`CCOC(=O)c1sc(-c2ccc(F)cc2)cc1N` gave MITF act 97.7, esBAF inh 56.6, Glyco luc inh inactive and Vif imaging inactive.
For CCCNC(=O)N1C[C@@H](O)COC[C@@H]2O[C@H](CC(=O)N[C@H]3CCN(Cc4ccccc4)C3)CC[C@H]21 the results were esBAF inh inactive.
Screening COCCOC(=O)c1[nH]c2c(c1C)C(=O)CC(c1ccc(OC)c(OC)c1)C2 (stereo not drawn) returned MITF act inactive, Wnt bcat act inactive, esBAF inh inactive, Glyco luc inh inactive and PfHsp90 set2 inactive.
`C[C@H](CO)N1C[C@H](C)[C@H](CN(C)Cc2ccccc2)Oc2ncc(-c3cccc(C(F)(F)F)c3)cc2C1=O` gave esBAF inh inactive.
Screening Cc1nnc(SCc2cccc(CSc3nnc(C)s3)c2)s1 returned MITF act inactive, Wnt bcat act inactive, esBAF inh inconclusive, Glyco luc inh inactive, PfHsp90 set2 inactive and Vif imaging inactive.
CCC(C)c1ccc(NC(=O)C2CCCN(c3ncccn3)C2)cc1 (stereo not drawn) was read as esBAF inh 48.3, Glyco luc inh inactive, PfHsp90 set2 inactive and Vif imaging inactive.
`O=C1c2ccccc2NC(c2ccc(F)cc2)N1Cc1ccco1` (stereo not drawn) gave MITF act inactive, Wnt bcat act inactive, esBAF inh inactive, Glyco luc inh inactive and PfHsp90 set2 inactive.
Screening O=C(CCCOc1ccc(Cl)cc1)N1CCOCC1 returned Wnt bcat act inactive, esBAF inh inactive, Glyco luc inh inactive and Vif imaging inactive.
`CSc1ncc(C(=O)Nc2ccc(C(C)=O)cc2)c(C)n1` gave MITF act inactive, Wnt bcat act inactive, esBAF inh 52, Glyco luc inh inactive, PfHsp90 set2 inactive and Vif imaging inactive.
Screening Cc1nnc(NC(=O)C2COc3ccccc3O2)s1 (stereo not drawn) returned esBAF inh 46, Glyco luc inh inactive and Vif imaging inactive.
For C=C(C)C1CC=C(C)/C(=N/NC(=S)Nc2ccccc2)C1 (stereo not drawn) the results were MITF act inactive, Wnt bcat act inactive, esBAF inh inactive, Glyco luc inh inactive, PfHsp90 set2 inactive and Vif imaging inactive.
Screening Cc1cccc(C)c1NC(=O)/C(C#N)=C/c1ccc(-c2ccc(C(=O)O)cc2)o1 returned Wnt bcat act inactive, esBAF inh 127.6, Glyco luc inh inactive, PfHsp90 set2 inactive and Vif imaging inactive.
For Cn1c(SCc2ccccc2F)nc2cccnc21 the results were esBAF inh 43, Glyco luc inh inactive and Vif imaging inactive.
`O=S(=O)(NCc1cc(-c2ccc(Cl)cc2)no1)c1ccccc1` gave Wnt bcat act inactive, esBAF inh inactive, Glyco luc inh inactive and Vif imaging inactive.
Screening CCC(OCC(O)CN1CCN(CCN2C(=O)c3cccc4cccc(c34)C2=O)CC1)c1ccccc1 (stereo not drawn) returned MITF act inactive, Glyco luc inh inactive, PfHsp90 set2 inactive and Vif imaging inactive.
Screening CCCC(=O)N/C(N)=N/c1nc2ccccc2o1 returned MITF act 87.6, Wnt bcat act 46.4, Glyco luc inh inactive, PfHsp90 set2 inactive and Vif imaging inactive.
Cc1ccc(C(=O)Nc2cc3c(oc2=O)CCCC3=O)cc1 was read as Wnt bcat act 34, Glyco luc inh inactive and Vif imaging inactive.
For COc1ccc(-n2nnnc2SCc2nc3ccccc3s2)cc1 the results were MITF act inactive, esBAF inh 70.9, Glyco luc inh inactive, PfHsp90 set2 inactive and Vif imaging inactive.
For O=C(O)c1ccc(NCc2cccnc2)cc1 the results were MITF act inactive, Wnt bcat act 46, esBAF inh 97, Glyco luc inh inactive, PfHsp90 set2 inactive and Vif imaging inactive.
For COc1ccc(C/C(C)=N/NC(=S)Nc2ccc(Cl)cc2)cc1 the results were MITF act inactive, Wnt bcat act inactive, esBAF inh inactive, Glyco luc inh inactive, PfHsp90 set2 inactive and Vif imaging inactive.
Screening Cc1nn(C)c(C(=O)NNC(=S)Nc2ccc(Cl)cc2)c1[N+](=O)[O-] returned MITF act inactive, esBAF inh inactive, Glyco luc inh inactive, PfHsp90 set2 inactive and Vif imaging inactive.
Cc1ccc(C(=O)NCCCc2ccccc2)s1 was read as MITF act 87.4, Wnt bcat act 52.6, Glyco luc inh inactive, PfHsp90 set2 inactive and Vif imaging inactive.
Screening CCn1c(SCC(=O)Nc2ccc(C(C)=O)cc2)nc2c([nH]c3ccccc32)c1=O returned MITF act inactive, Wnt bcat act inactive, esBAF inh inactive, Glyco luc inh 91.6, PfHsp90 set2 inactive and Vif imaging inactive.
`CCCNC(=O)C[C@H]1CC[C@H]2[C@@H](COC[C@@H](O)CN2C(=O)Nc2ccc3c(c2)OCO3)O1` gave esBAF inh 40.7.
For CCCCn1cnc2c(SCc3cccc(F)c3)nc(N)nc21 the results were MITF act inactive, Wnt bcat act inactive, Glyco luc inh inactive, PfHsp90 set2 inactive and Vif imaging inactive.
For CCOC(=O)c1sc2nc3c(cc2c1N)COC(C)(CC)C3 (stereo not drawn) the results were Wnt bcat act 57.6, esBAF inh inactive, Glyco luc inh inactive, PfHsp90 set2 inactive and Vif imaging inactive.
`Nc1ccccc1C(=O)NNC1=C(C(=O)C(F)(F)F)CCC1` gave Wnt bcat act 68, Glyco luc inh inactive, PfHsp90 set2 inactive and Vif imaging inactive.
O/N=C/c1ccc2ccccc2n1 was read as Wnt bcat act 35.9, Glyco luc inh inactive, PfHsp90 set2 inactive and Vif imaging inactive.
Screening CC1CC(C)CN(c2ccc(-n3cnnn3)cc2[N+](=O)[O-])C1 (stereo not drawn) returned MITF act inactive, esBAF inh inactive, Glyco luc inh inactive, PfHsp90 set2 inactive and Vif imaging inactive.
`COc1ccc(Cc2nc(-c3ccccn3)no2)cc1` gave MITF act inactive, Wnt bcat act inactive, Glyco luc inh inactive, PfHsp90 set2 inactive and Vif imaging inactive.

Screening data (PubChem)
